From ChEMBL document CHEMBL3988442, “University of Dundee, Small-Polar-MMV Screening Library” (2021)
In all, about 69,000 compounds went through this assay and about 1,000 (1.4%) showed an effect of 50% or more. Only a selection was taken, and strong results are over-represented in it overall.

System: Leishmania donovani
Assay: Leishmania intramacrophage assay
Assay type: functional, organism-based
Design: scale not given: in the data most compounds retested in dose-response had high values

CCc1cc(=O)[nH]c(-c2ccc(NCCc3ccc(O)cc3)nc2)n1
Percent Effect (30.3 µM, […]): 10.3%

Cc1nc(-c2ccc(NCCc3ccc(O)cc3)nc2)[nH]c(=O)c1C
Percent Effect (30.3 µM, […]): 67.3%

CCOCC1c2c(cnn2CC2CC2)CCN1C(=O)c1ccncn1.O=C(O)C(F)(F)F (stereo not given)
Percent Effect (30.3 µM, […]): -17.31%

Cc1c(C(=O)NS(=O)(=O)c2ccc(F)cc2)cnn1CC(C)C
Percent Effect (30.3 µM, […]): -23.8%

CC(C)N1CCCN(c2nc(-c3cccnc3)nc3c2cnn3C)CC1
Percent Effect (30.3 µM, […]): 93.98%

Cn1ncc2c(N3CCC3)nc(-c3ccncc3)nc21
Percent Effect (30.3 µM, […]): 7.019%

Cn1ncc2c(N3CCS(=O)(=O)CC3)nc(-c3cccnc3)nc21
Percent Effect (30.3 µM, […]): 31.77%

COc1ccccc1-c1csc(NC(=O)N2CCN(C)CC2C)n1 (stereo not given)
Percent Effect (30.3 µM, […]): 9.878%

CCc1ccccc1CN1CC[C@@]2(O)CCN(S(=O)(=O)N(C)C)C[C@H]2C1
Percent Effect (30.3 µM, […]): -14.75%

CCN(C)S(=O)(=O)NCC1CCCN(Cc2ccccc2F)C1 (stereo not given)
Percent Effect (30.3 µM, […]): -11.05%

O=C(c1ccc(O)c(Cl)c1)N1CCN(c2nccs2)CC1
Percent Effect (30.3 µM, […]): 64.57%

Nc1ncc(C(=O)N2CCN(c3nccs3)CC2)cc1Cl
Percent Effect (30.3 µM, […]): -4.984%

O=C(c1cc(Cl)cc(Cl)c1)N1CCN(c2nccs2)CC1
Percent Effect (30 µM, 30.03 µM): 30.43%

CN(Cc1ccccc1C(F)(F)F)C(C(N)=O)c1ccccc1 (stereo not given)
Percent Effect (30.3 µM, […]): 68.32%

CC(C(N)=O)N(C)Cc1ccccc1C(F)(F)F (stereo not given)
Percent Effect (30.3 µM, […]): -40.32%

CN(Cc1ccccc1F)C(C(N)=O)c1ccccc1 (stereo not given)
Percent Effect (30.3 µM, […]): 11.08%

Fc1ccccc1Sc1ccccc1CNC1=NCCN1.I
Percent Effect (30.3 µM, […]): 29.36%

Fc1ccc(Sc2ccccc2CNC2=NCCN2)cc1.I
Percent Effect (30.3 µM, […]): 50.51%

I.c1ccc(Sc2ccc3c(c2)OCO3)c(CNC2=NCCN2)c1
Percent Effect (30.3 µM, […]): 21.74%

Cc1nnc([C@@H]2C[C@H]3CN(C(=O)c4sccc4C)C[C@H]3O2)[nH]1
Percent Effect (30.3 µM, […]): 16.44%

CN(Cc1cccnc1)[C@@H]1CN(C(=O)c2ccoc2)[C@@H]2CCCO[C@H]12.O=C(O)C(F)(F)F.O=C(O)C(F)(F)F
Percent Effect (30.3 µM, […]): -5.312%

CN(Cc1cccnc1)[C@@H]1CN(C(=O)CC2CC2)[C@@H]2CCCO[C@H]12.O=C(O)C(F)(F)F.O=C(O)C(F)(F)F
Percent Effect (30.3 µM, […]): -10.3%

CN(Cc1cccnc1)[C@@H]1CN(C(=O)c2ccno2)[C@@H]2CCCO[C@H]12.O=C(O)C(F)(F)F.O=C(O)C(F)(F)F
Percent Effect (30.3 µM, […]): 75.56%

Cn1ccnc1-c1noc(NCc2ccc(Cl)cc2)n1
Percent Effect (30.3 µM, […]): -1.294%

Cc1cc(C)nc(NC(=O)NCCCSc2nncn2C)n1
Percent Effect (30.3 µM, […]): 12.59%

Cc1ccccc1-n1cnc(Cl)c1C(=O)O
Percent Effect (30.3 µM, […]): 51.36%

O=C(O)c1c(Cl)ncn1-c1ccccc1
Percent Effect (30.3 µM, […]): 42.23%

O=C(O)c1c(Cl)ncn1-c1cccc2ccccc12
Percent Effect (30.3 µM, […]): 32.69%

CN(C)C1CCC2(CCN(Cc3nccn3C)CC2)c2ccccc21.O=C(O)C(F)(F)F.O=C(O)C(F)(F)F (stereo not given)
Percent Effect (30.3 µM, […]): 15.24%

c1cncc(CN2CCC(NCCc3ccc4c(c3)OCO4)CC2)c1
Percent Effect (30.3 µM, […]): 21.95%

COc1cccc(-c2cc(C(=O)NCCCC(F)(F)F)[nH]n2)c1
Percent Effect (30.3 µM, […]): 24.25%

COc1cccc(-c2cc(C(=O)NCCCn3nc(C)cc3C)[nH]n2)c1
Percent Effect (30.3 µM, […]): 35.19%

COc1cccc(-c2cc(C(=O)NCCCn3cnnc3)[nH]n2)c1
Percent Effect (30.3 µM, […]): 50.06%

Cc1cc(C)c2c(c1)C(CC(=O)O)C(=O)N2 (stereo not given)
Percent Effect (30.3 µM, […]): 12.49%

Cc1ccc2nc(C)c(C)c(C(=O)NCCCn3ccnn3)c2c1
Percent Effect (30.3 µM, […]): 16%

CC(C)(C)c1n[nH]c(C2CN(Cc3nnc(C4CC4)o3)CCO2)n1 (stereo not given)
Percent Effect (30 µM): 6.806%

Cc1cc(C(=O)N2C[C@@H](CN(C)CCN(C)C)[C@@H](CO)C2)nc(C)n1
Percent Effect (30.3 µM, […]): 0.2814%

COc1ccc2cc(C(=O)N3CCCCC3CC(N)=O)[nH]c2c1 (stereo not given)
Percent Effect (30 µM, 30.03 µM): 4.026%

NC(=O)CN1CCC(NC(=O)Nc2nccs2)CC1
Percent Effect (30 µM, 30.03 µM): -0.9986%

CC(CNCc1ccncc1)Oc1ccccn1.Cl (stereo not given)
Percent Effect (30 µM, 30.03 µM): 6.303%

Cc1c(C)n(CC(O)CN2CCCCCC2)c2c(Cl)cccc12 (stereo not given)
Percent Effect (30.3 µM, […]): -13.19%

Cc1c(C)n(CC(O)CN2CCOCC2)c2c(Cl)cccc12.Cl (stereo not given)
Percent Effect (30.3 µM, […]): -3.857%

Cc1c(C)n(CC(O)CN2CCN(CCO)CC2)c2c(Cl)cccc12.Cl (stereo not given)
Percent Effect (30.3 µM, […]): 50.22%

O=C(C1CCOCC1)N1CC[C@H](O)[C@@H]1Cc1cccnc1
Percent Effect (30.3 µM, […]): 25.33%

Cc1noc(C)c1CN(C)c1ncnc2onc(C)c12
Percent Effect (30.3 µM, […]): -10.33%

O=C(c1cscn1)N1C[C@H](OCc2cccnc2)[C@H]2COC[C@H]21
Percent Effect (30.3 µM, […]): -0.3632%

COc1cccc(C(C(=O)O)N2CCC(Cn3cccn3)CC2)c1OC (stereo not given)
Percent Effect (30.3 µM, […]): 3.274%

CNc1nc(CNC(=O)Nc2cccc(Cl)c2OC)cs1
Percent Effect (30 µM): 28.86%

COc1c(Cl)cccc1NCc1csc(C)n1
Percent Effect (30.3 µM, […]): -4.371%

COc1c(Cl)cccc1NCc1csc(NC(C)=O)n1
Percent Effect (30.3 µM, […]): 71.24%
